# System: VDR:RXRa (NR concentration 270 nM, RXRa partner concentration 90 nM)
# Experiment: PBM binding z-score (relative to random genomic background probes); higher = stronger binding; sequences stand for … in GC…GCGATTGACAGCGTAGAATGAAGG
# Method: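 Protein-binding microarray (Agilent 4x180K custom design, double-stranded 60-nt probes: 5' GC cap, 34-nt variable region, 24-nt constant primer region; full probe sequence given). Purified or IVT nuclear receptor:RXRα heterodimers (3:1 NR:RXRα, mostly 270:90 nM) or homodimers were incubated for 1 h in PBS with 2% milk and no ligand, then detected with Alexa488 antibodies. Fluorescence from o1-orientation probes (~5 replicates averaged) was converted to z-scores against 500 random hg19 background probes. Variable regions are seed direct-repeat (DR0–DR5) sites, all their single-nucleotide variants and half-site ablations.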
row,Sequence,PBM binding z-score
1,TATACAGTGTCAAAGGCCAGAGTACGAATGTCGA,0.815
2,TCTCGGAGGACACGAAAGGTCAGAGCACGACATC,3.41
3,TCTAGCAGGCCAGACGGTCACTCAAGAGGTACGG,-0.346
4,CCTACCGGGCCAAAGGTCATTGATTCCAATGCTC,4.8
5,GCAGACAGGTGAAACGCATGTAACTCAGGGTGGC,-0.601
6,TTTCAAAGTTCAAAGGTAACGTAAGTATCCACAC,5.06
7,CCTAGCAGGCCAGGGTTACTCAAGCATTTCGCTT,-0.412
8,ACTAGCTGGCCAAGTTTGGGTCACTCAAACAAAG,0.228
9,ACAGACAGGTGAGTAAAGGTAACTCAGCTGGACG,-0.139
10,CCAACTGGGCCACGAAAGGTCATTGATTCAGTGA,4.26
11,CCTATTAGTTGACAATAAGGGCAACCGAAGCTCG,1.09
12,TCTTGTAGTTCAAAGGTTAAGAAAGCCGAAGCCT,3.68
13,ATACCGAGGTGATCGTGAGGTCGTTGATACTAAC,3.69
14,CTACCAAGGTGAACAAGGTCGTTCATTACTATTC,6.53
15,CAAACTAGGTCAAAGCTCAAAGTCGAGCCAACCA,1.74
16,AGAACGAGGGCAATGAGTTGAAAGCACGGGTGGC,5.39
17,CAAACTAAGTCAAGAGGTCAAAGTCCGCTTCCCG,5.15
18,GCTTGTAGATCAAGGTTAAGAAAGACTAAGCTAA,0.156
19,CCGACTGGGGCAAGGTTACCAAAACGCACAGCCA,0.129
20,CATTACGGGTCAAGGTTATAGCACGGGTGGTACG,3.96

row,Sequence,PBM binding z-score
1,CCTTCTGGGCCACGAAAGGTCATTGATTCAGTGA,4.28
2,GCTTACGGGTCAAAGGTTATACCATGAATAGAAT,5.75
3,CGTTACGGGTCACGAGGTTATAGCACGACGAGCG,5.35
4,CAAACTAGGTCAAGTTCAAAGTCGGTTTGTGCCA,4.94
5,GCTAGCAGGCCATTTGGGTAACTCAATGACGGGC,-0.713
6,GCTAGTTGGTCAGTAAAAGGTCATACACCGGTCG,3.69
7,CCGACTGGTGCAAAGGTTACCATACTCAGTACGA,1.74
8,CCGAGTAGGGTATGGGGCATTCAGGCAACGGTGA,-0.217
9,CATACAGTGTCAGCTAGGCCAGAGTAGGGACGGC,-0.152
10,CCTCCTGGGCCATTCAGAGGTCATTGATCATATG,3.97
11,CAAACTAGGTCAAGAGGTCAAAATCCGCTTCCCG,5.85
12,CCGACTCGGGCAGAAAGGTTACCATACCATCCGG,0.699
13,ACTTACGGGTGAACGAGGTTATAGCACGCGTATA,5.33
14,TCGTGTAGGTTAGGGGCATTCAGAATGGCGTCGA,0.914
15,CGTCAAAGTTCTACTAAGGTAACGTAAAGCACGC,0.34
16,CGTCCAAGGTCAATGCTAGGTCAGTAAAAGCATT,4.76
17,ACATGTAGGTTACATCCGGGTCATTCAGGCTATG,4.11
18,TCTTGTAGATCAATAGAGGTTCAGAAAGTGCGCT,1.65
19,CACACAGGGTCAGCTAGGCCAGAGTAGGGACGGC,3.8
20,AGCACGAGGGCACGCTGAGTTGATAGCAGAGTAG,2.17
